Results filed as inconclusive are left out. A call without a number means that no potency is given here. Activity calls are given as the source filed them. Unless noted, calls follow the shape of the dose curve; as a rule, active = well fitted curve in the direction sought with a large enough effect; inconclusive = small, poorly fitted or top-dose-only effect, or another doubt; inactive = no such curve, though single readings can be large; an effect the other way counts as inactive or inconclusive.
What was measured:
[1] = Cell Viability - N2a (AID 540); conditions: N2a mouse neuroblastoma cell viability; activity change, negative = cytotoxicity: at 92.2 µM (top of the series); also: nearly all actives have a fitted effect of over 45% in size
Summary of the method: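 Mouse neuroblastoma N2a cells (1500/well) were preincubated 5 hr at 37 °C, then exposed to compounds for 40 hr at 37 °C in complete medium. Viability was read as intracellular ATP by CellTiter-Glo luminescence; AC50 from Hill fits.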

[2] = Cell Viability - H-4-II-E (AID 543); also: nearly all actives have a fitted effect of over 35% in size
Summary of the method: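 Rat hepatoma H-4-II-E cells (1500/well) were plated, incubated 5 hr at 37 °C, then exposed to compounds for 40 hr at 37 °C. Cellular ATP was read by CellTiter-Glo luminescence; AC50 came from Hill-equation fits of concentration-response data.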

[3] = Cellular Toxicity (caspase-3) Mesangial (AID 660);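 also: cells exposed to compound for 16 h before the caspase read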
Summary of the method: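 Human renal glomerular mesangial cells (1000/well) were treated with compounds for 16 h at 37 °C in complete medium, then caspase 3/7 activity was read by Caspase-Glo luminescence. Data were normalized to DMSO and 100 uM tamoxifen; AC50 from Hill fits.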

[4] = Cellular Toxicity (caspase-3) NIH 3T3 (AID 666);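 also: caspase signal read after 16 h compound exposure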
Summary of the method: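 Mouse NIH 3T3 fibroblasts (1000 cells/well) were treated with compound for 16 hr at 37°C in complete medium; caspase-3/7 activity was read by Caspase-Glo luminescence. Normalized to DMSO and 100 uM tamoxifen; AC50 from Hill fits.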

[5] = biological target: Cytochrome P450 3A4 (Homo sapiens) (UniProt P08684); experiment: qHTS Assay for Inhibitors and Substrates of Cytochrome P450 3A4 (AID 884); also: nearly all actives have a fitted effect of over 50% in size
Summary of the method: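 20 nM human CYP3A4 with 25 uM Luciferin-PPXE (at KM) in 200 mM KPO4, preincubated 10 min with compound; NADPH regeneration started a 60 min RT reaction. Luciferin detected by luminescence, normalized to 57 uM ketoconazole as full inhibition.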

[6] = MultiTox-Fluor Cytotoxicity Assay - LYMP1-002 - Dead Cells (AID 960); also: nearly all actives have a fitted effect of over 60% in size
Summary of the method: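 Human lymphoblastoid cells (LYMP1-002), 2500/well in complete medium, were exposed to compounds for 16 hr at 37 C. Dead-cell protease activity was read as bis-AAF-R110 fluorescence (Ex/Em 485/520), normalized to DMSO and 15 uM tetraoctylammonium bromide; AC50 from Hill fits.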

[7] = Cell Viability - LYMP2-004 (AID 966); also: nearly all actives have a fitted effect of over 65% in size
Summary of the method: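 Human lymphoblastoid cells (2500/well) in complete medium were treated with compounds for 24 hr at 37 C, then intracellular ATP was measured by CellTiter-Glo luminescence. AC50 values came from Hill-equation fits of concentration-response data.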

[8] = Cell Viability - LYMP2-021 (AID 974);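 also: compound exposure lasts 24 hours at 37 °C; nearly all actives have a fitted effect of over 55% in size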
Summary of the method: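 Human lymphoblastoid cells (2500/well) were preincubated 5 hr at 37 C, then exposed to compounds for 24 hr at 37 C in complete medium. Intracellular ATP was read by CellTiter-Glo luminescence; AC50 came from Hill-equation fits of concentration-response data.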

[9] = Cell Viability - LYMP2-012 (AID 982);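 also: cellular ATP by luciferase luminescence where a drop means cytotoxicity; cells exposed to compound for one day before reading; nearly all actives have a fitted effect of over 55% in size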
[10] = Cell Viability - LYMP1-002 - Assay at 40 hr (AID 994); also: nearly all actives have a fitted effect of over 60% in size
Summary of the method: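 Human lymphoblastoid cells, 2500/well in complete medium, were preincubated 5 hr at 37 C, then exposed to compounds for 40 hr at 37 C. Intracellular ATP was read by CellTiter-Glo luminescence after 30 min at room temperature; AC50 from Hill-equation fits.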

[11] = biological target: Vitamin D3 receptor (Homo sapiens) (UniProt P11473); experiment: qHTS assay for small molecule antagonists of vitamin D receptor signaling (AID 588541; calls by dose curve;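 also: receptor activated by calcitriol during compound treatment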)
Summary of the method: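 VDR-UAS-bla HEK293T cells (2000/well, 2% charcoal-stripped FBS) were treated with titrated compounds plus 1-alpha,25-dihydroxyvitamin D3 (50 nM or 3 nM final) for 16 h at 37 C. CCF4 beta-lactamase fluorescence was read; Hill fits gave IC50.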

[12] = biological target: Vitamin D3 receptor (Homo sapiens) (UniProt P11473); experiment: qHTS assay for small molecule agonists of vitamin D receptor signaling (AID 588543; calls by dose curve)
Summary of the method: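 Measured: β-lactamase reporter activity (CCF4, 405 nm excitation, 460/530 nm emission) in HEK293T VDR-UAS-bla cells after 16 h compound exposure at 37 °C. Normalization against 50 nM 1α,25-dihydroxyvitamin D3 and DMSO; Hill-fit EC50.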

[13] = biological target: Thyroid hormone receptor beta (Homo sapiens) (UniProt P10828); experiment: qHTS assay for small molecule agonists of thyroid hormone receptor beta signaling (AID 588545; calls by dose curve)
Summary of the method: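 Compounds were tested as agonists in TR-UAS-bla-GripTite HEK 293 cells. After 18 hrs at 37 C, CCF4 substrate was added and fluorescence read after 2 hrs at room temperature.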

[14] = qHTS assay for small molecule antagonists of retinoid X receptor alpha signaling (AID 588546; active = well fitted inhibition curve with a large enough effect in the signal ratio, with a control signal flat, not every such curve was filed as active; the % refers to the signal ratio;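 also: cells stimulated with 9-cis-retinoic acid as agonist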); conditions: HEK293T RXRa-UAS-bla, beta-lactamase ratio, antagonist mode; measured here: W530 green channel, cytotoxicity proxy
Summary of the method: (§1)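 Beta-lactamase reporter inhibition, read as CCF4 fluorescence ratio (ex 405, em 460/530 nm) after 2 h at RT. HEK293T UAS-bla cells, 2500/well, were stimulated with 9-cis-RA at 500 or 100 nM final alongside test compound for 18 h at 37 C.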

[15] = biological target: Retinoic acid receptor RXR-alpha (Homo sapiens) (UniProt P19793); experiment: as above; conditions: HEK293T RXRa-UAS-bla, beta-lactamase ratio, antagonist mode
Summary of the method: as §1

[16] = biological target: Tumor necrosis factor (Homo sapiens) (UniProt P01375); experiment: qHTS assay to identify small molecules that stimulate Tumor Necrosis Factor-alpha (TNF-alpha) secretion (AID 651757; active = well fitted curve in the direction sought with a large enough effect in the signal ratio; the % refers to the signal ratio)
Summary of the method: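 THP-1 cells were exposed to compounds for 17 hrs at 37 C, after which secreted TNF-alpha was measured by homogeneous HTRF (TR-FRET) using cryptate- and XL665-labeled anti-TNF-alpha antibodies, read after 3 hr at room temperature.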

[17] = biological target: Nuclear receptor ROR-gamma (Homo sapiens) (UniProt P51449); experiment: qHTS assay for small molecule antagonists of the retinoid-related orphan receptor gamma (ROR-gamma) signaling pathway (AID 651802); also: nearly all actives have a fitted effect of over 60% in size
Summary of the method: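 CHO cells carrying TET-inducible ROR-gamma and an ROR response element–luciferase reporter were exposed to compound, then induced with doxycycline. After 16hr at 37C, luminescence was read; lower signal indicates antagonism.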

[18] = qHTS assay for small molecule agonists of the antioxidant response element (ARE) signaling pathway measured by Nrf2-dependant transcriptional activity (AID 720636; active = well fitted curve in the direction sought with a large enough effect in the repeat runs; an effect the other way counts as inactive or inconclusive)
Summary of the method: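 ARE-luc HepG2 cells carrying an Nrf2-responsive luciferase reporter, in medium with 1% dialyzed FBS, exposed to compound for 16 hr at 37 C, 5% CO2. Luminescence read 30 min after ONE-Glo addition.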

[19] = qHTS assay for small molecule activators of the human pregnane X receptor (PXR) signaling pathway (AID 720659; call rule not given here)
[20] = qHTS assay for small molecule antagonists of the retinoid-related orphan receptor gamma (ROR-gamma) signaling pathway - cell viability counter screen (AID 720652; active = well fitted curve in the direction sought with a large enough effect in the repeat runs; an effect the other way counts as inactive or inconclusive;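 also: compound exposure lasted 16 hr before ATP read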)
Summary of the method: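 Counter screen in CHO cells carrying TET-inducible ROR-gamma and an ROR response element-luciferase reporter; cells plated 5 hr, compound pinned, doxycycline added, then 16 hr at 37 C. Viability read as intracellular ATP by CellTiter-Glo luminescence.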

Sequence of Nuclear receptor ROR-gamma (Homo sapiens) (P51449 whole entry, looked up): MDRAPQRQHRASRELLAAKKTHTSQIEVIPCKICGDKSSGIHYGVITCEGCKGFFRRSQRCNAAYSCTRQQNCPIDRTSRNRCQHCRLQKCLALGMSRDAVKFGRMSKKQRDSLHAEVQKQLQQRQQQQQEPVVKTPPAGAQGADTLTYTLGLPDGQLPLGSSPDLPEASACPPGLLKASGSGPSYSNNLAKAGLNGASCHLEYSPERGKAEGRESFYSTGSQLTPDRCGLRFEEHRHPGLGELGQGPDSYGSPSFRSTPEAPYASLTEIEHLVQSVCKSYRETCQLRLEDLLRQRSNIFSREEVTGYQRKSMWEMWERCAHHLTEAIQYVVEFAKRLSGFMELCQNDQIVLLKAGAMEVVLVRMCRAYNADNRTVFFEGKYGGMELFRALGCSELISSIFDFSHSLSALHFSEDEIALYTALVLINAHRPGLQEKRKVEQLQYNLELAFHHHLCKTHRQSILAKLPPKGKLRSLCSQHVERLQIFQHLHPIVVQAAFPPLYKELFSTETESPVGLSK
Sequence of Vitamin D3 receptor (Homo sapiens) (P11473 whole entry, looked up): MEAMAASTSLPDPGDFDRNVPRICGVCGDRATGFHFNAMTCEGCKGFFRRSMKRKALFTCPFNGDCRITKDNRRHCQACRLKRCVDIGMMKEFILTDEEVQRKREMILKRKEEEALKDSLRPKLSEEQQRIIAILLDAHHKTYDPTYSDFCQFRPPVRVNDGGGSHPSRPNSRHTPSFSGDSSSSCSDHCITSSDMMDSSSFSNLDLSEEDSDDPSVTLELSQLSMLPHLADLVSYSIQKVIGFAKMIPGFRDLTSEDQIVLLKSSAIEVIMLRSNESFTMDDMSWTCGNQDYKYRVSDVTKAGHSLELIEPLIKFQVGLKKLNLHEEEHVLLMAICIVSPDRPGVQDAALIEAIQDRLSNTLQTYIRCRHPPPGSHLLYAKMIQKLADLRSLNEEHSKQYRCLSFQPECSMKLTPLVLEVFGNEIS
Sequence of Cytochrome P450 3A4 (Homo sapiens) (P08684 whole entry, looked up): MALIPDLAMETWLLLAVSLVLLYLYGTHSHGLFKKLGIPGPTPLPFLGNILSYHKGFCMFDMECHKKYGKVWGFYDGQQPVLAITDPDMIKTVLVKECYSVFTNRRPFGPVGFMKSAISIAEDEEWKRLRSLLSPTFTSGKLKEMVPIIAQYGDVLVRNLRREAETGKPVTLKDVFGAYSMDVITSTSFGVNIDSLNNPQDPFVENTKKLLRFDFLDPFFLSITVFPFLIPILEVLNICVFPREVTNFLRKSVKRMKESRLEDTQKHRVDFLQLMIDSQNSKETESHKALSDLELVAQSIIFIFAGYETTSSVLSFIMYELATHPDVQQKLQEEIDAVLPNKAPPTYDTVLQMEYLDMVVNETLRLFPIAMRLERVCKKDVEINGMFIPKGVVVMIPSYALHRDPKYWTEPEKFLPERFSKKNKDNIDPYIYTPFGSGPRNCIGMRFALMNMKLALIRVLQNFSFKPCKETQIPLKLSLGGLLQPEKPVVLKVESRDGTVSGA
Sequence of Thyroid hormone receptor beta (Homo sapiens) (P10828 whole entry, looked up): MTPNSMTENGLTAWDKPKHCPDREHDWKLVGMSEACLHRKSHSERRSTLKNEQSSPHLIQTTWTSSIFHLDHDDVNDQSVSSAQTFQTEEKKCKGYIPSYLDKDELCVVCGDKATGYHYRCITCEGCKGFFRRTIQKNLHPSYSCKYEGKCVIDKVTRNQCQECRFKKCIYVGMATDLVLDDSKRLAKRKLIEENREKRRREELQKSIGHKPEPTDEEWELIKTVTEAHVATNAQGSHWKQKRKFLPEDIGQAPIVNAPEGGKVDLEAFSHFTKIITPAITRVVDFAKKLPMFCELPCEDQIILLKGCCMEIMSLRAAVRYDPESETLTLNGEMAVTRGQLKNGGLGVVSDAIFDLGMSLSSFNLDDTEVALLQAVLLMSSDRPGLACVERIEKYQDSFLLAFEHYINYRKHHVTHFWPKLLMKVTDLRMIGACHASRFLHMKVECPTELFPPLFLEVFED
Sequence of Retinoic acid receptor RXR-alpha (Homo sapiens) (P19793 whole entry, looked up): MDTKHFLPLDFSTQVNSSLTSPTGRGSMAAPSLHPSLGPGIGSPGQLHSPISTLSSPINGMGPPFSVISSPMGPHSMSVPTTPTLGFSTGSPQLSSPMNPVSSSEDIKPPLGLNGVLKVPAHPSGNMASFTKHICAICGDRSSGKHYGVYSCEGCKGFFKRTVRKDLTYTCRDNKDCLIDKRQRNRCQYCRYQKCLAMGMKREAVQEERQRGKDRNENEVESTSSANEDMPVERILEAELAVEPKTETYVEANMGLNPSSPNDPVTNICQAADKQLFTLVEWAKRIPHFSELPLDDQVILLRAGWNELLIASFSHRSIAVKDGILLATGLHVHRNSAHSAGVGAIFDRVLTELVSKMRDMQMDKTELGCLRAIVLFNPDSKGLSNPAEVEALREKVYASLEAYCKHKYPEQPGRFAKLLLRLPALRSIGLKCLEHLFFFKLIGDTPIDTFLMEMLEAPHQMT
Sequence of Tumor necrosis factor (Homo sapiens) (P01375 whole entry, looked up): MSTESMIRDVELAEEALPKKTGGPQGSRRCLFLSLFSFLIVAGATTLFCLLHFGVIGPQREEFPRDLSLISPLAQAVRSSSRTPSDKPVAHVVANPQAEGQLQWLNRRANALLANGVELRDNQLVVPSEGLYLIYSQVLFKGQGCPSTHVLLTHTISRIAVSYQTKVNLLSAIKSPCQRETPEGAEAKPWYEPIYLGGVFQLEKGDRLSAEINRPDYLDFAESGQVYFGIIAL

Row | Structure (SMILES) | Potency [1] | Potency [2] | outcome [3] | Potency [4] | Potency [5] | Potency [6] | Potency [7] | Potency [8] | Potency [9] | Potency [10] | outcome [11] | outcome [12] | Potency [13] | max response [14] [%] | max response [15] | outcome [16] | Potency [17] | Potency [18] | outcome [19] | Potency [20]
1 | O=C(O)CCl | inactive | inactive | inactive | inactive | inactive | inactive | inactive | inactive | inactive | inactive | inactive | inactive | inactive | 1.14 | -2.41% (inactive) | inactive | inactive | inactive | inactive | –
2 | Brc1cccc(-c2ccccc2)c1 | inactive | inactive | inactive | inactive | inactive | inactive | inactive | inactive | inactive | inactive | inactive | inactive | inactive | – | – | inactive | inactive | inactive | inactive | inactive
3 | CCNCC | inactive | inactive | inactive | inactive | inactive | inactive | inactive | inactive | inactive | inactive | inactive | inactive | inactive | – | – | inactive | inactive | inactive | inactive | inactive
4 | O=[N+]([O-])c1cccc2c([N+](=O)[O-])cccc12 | inactive | inactive | inactive | inactive | inactive | inactive | inactive | inactive | inactive | inactive | – | – | inactive | -12.9 | 7.28% (inactive) | inactive | inactive | – | inactive | inactive
5 | c1ccc(C2CO2)cc1 (stereo unspecified) | inactive | inactive | inactive | inactive | inactive | inactive | – | inactive | inactive | inactive | inactive | inactive | – | -9.84 | 32.3% (inactive) | inactive | inactive | inactive | inactive | inactive
6 | C=C(Cl)CCl | inactive | inactive | – | inactive | inactive | inactive | inactive | inactive | inactive | inactive | inactive | inactive | inactive | 4.21 | -0.897% (inactive) | inactive | inactive | inactive | inactive | inactive
7 | ClCCCCl | inactive | inactive | – | inactive | inactive | inactive | – | inactive | inactive | inactive | inactive | inactive | – | -7.74 | 9.28% (inactive) | inactive | inactive | inactive | inactive | inactive
8 | CC12CC1(C)C(=O)N(c1cc(Cl)cc(Cl)c1)C2=O (stereo unspecified) | inactive | inactive | inactive | inactive | inactive | inactive | inactive | inactive | – | inactive | inactive | inactive | inactive | 4.78 | -13.5% (inactive) | inactive | inactive | inactive | – | –
9 | CC(C)CC(C)N (stereo unspecified) | inactive | inactive | inactive | inactive | inactive | inactive | inactive | inactive | inactive | inactive | – | – | inactive | -2.75 | 1.28% (inactive) | inactive | inactive | inactive | inactive | inactive
10 | Clc1ccc(C(Cl)(Cl)Cl)c(Cl)c1 | inactive | inactive | inactive | – | – | inactive | inactive | inactive | inactive | inactive | inactive | inactive | inactive | -9.41 | 8.02% (inactive) | inactive | inactive | inactive | inactive | inactive
11 | [O-][Cl+]O | inactive | inactive | – | inactive | inactive | inactive | inactive | inactive | inactive | inactive | inactive | inactive | inactive | 0.141 | 22.2% (inactive) | inactive | inactive | inactive | – | inactive
12 | Cc1ccccc1[N+](=O)[O-] | inactive | inactive | inactive | inactive | inactive | inactive | inactive | inactive | inactive | inactive | inactive | inactive | inactive | -5.55 | 10.9% (inactive) | inactive | inactive | inactive | inactive | inactive
13 | C=CC=O | inactive | inactive | inactive | – | inactive | inactive | inactive | – | inactive | inactive | inactive | inactive | inactive | – | – | inactive | inactive | inactive | inactive | inactive
14 | CCC[N+](=O)[O-] | inactive | inactive | inactive | inactive | inactive | inactive | inactive | inactive | inactive | inactive | inactive | inactive | inactive | – | – | inactive | inactive | inactive | inactive | inactive
15 | Cc1ccc(N)cc1C | inactive | inactive | inactive | inactive | inactive | inactive | inactive | inactive | inactive | inactive | inactive | inactive | inactive | -3.11 | -2% (inactive) | inactive | inactive | inactive | inactive | inactive
16 | COc1c(C(C)(C)C)cc([N+](=O)[O-])c(C)c1[N+](=O)[O-] | inactive | inactive | inactive | inactive | inactive | inactive | inactive | inactive | inactive | inactive | inactive | inactive | inactive | -1.47 | -14.3% (inactive) | inactive | inactive | inactive | inactive | inactive

— PubChem BioAssay (NCATS)
